Experimental data as given in PubChem BioAssay (EPA / NIEHS).
The source made the active and inactive calls. The calls were made as follows: active = hit-call score of the fitted dose curve at least 0.9, where 1 is the maximum; inactive = score below 0.9.

Legend:
[1] = read-out: Interleukin-1 alpha (IL1a), IL1A (gene 3552); assay: BSK_LPS_IL1a: BioMAP Diversity Plus: LPS Assay for Interleukin-1 alpha (IL1a) Biomarker Activity (AID 2283080); details: primary human HUVEC with PBMC; actives raise or lower the signal
In short: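 HUVEC/PBMC co-culture, LPS system; 24 h after dosing; IL-1a by ELISA; gain or loss of signal fitted bidirectionally vs DMSO baseline.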

[2] = read-out: Monocyte Chemoattractant Protein-1 (MCP1), CCL2 (gene 6347); assay: BSK_LPS_MCP1: BioMAP Diversity Plus: LPS Assay for Monocyte Chemoattractant Protein-1 (MCP1) Biomarker Activity (AID 2283081); details: primary human HUVEC with PBMC; actives raise or lower the signal;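 as to AC50: secreted MCP-1 protein quantified by ELISA in culture supernatant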
In short: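 ELISA read-out of MCP-1 after 24 h chemical dosing of a human umbilical vein endothelial cell/peripheral blood mononuclear cell co-culture stimulated with LPS. Gain or loss of signal fitted relative to DMSO controls.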

[3] = read-out: Tissue Factor, F3 (gene 2152); assay: BSK_LPS_TissueFactor: BioMAP Diversity Plus: LPS Assay for Tissue Factor Biomarker Activity (AID 2283084); details: primary human HUVEC with PBMC; actives raise or lower the signal
In short: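 HUVEC/PBMC co-culture, LPS-activated; CD142 ELISA read 24 h post-dose; bidirectional curve fit vs DMSO negative control.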

[4] = read-out: Tumor necrosis factor (Homo sapiens) (UniProt P01375); assay: BSK_LPS_TNFa: BioMAP Diversity Plus: LPS Assay for Tumour Necrosis Factor alpha (TNFa) Biomarker Activity (AID 2283085); details: primary human HUVEC with PBMC; actives raise or lower the signal;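 as to AC50: TNFa protein level quantified by ELISA in the co-culture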
In short: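 ELISA-based TNFa endpoint in a human endothelial–PBMC co-culture sampled 24 h post-exposure. Curves were fitted in both directions using DMSO as baseline of activity.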

[5] = read-out: Vascular cell adhesion molecule 1 (VCAM1), VCAM1 (gene 7412); assay: BSK_LPS_VCAM1: BioMAP Diversity Plus: LPS Assay for Vascular cell adhesion molecule 1 (VCAM1) Biomarker Activity (AID 2283086); details: primary human HUVEC with PBMC; actives raise or lower the signal
In short: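 Measured by ELISA: VCAM-1 in LPS-activated HUVEC/PBMC co-cultures 24 h after treatment. Values reflect bidirectional fitting with DMSO as baseline.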

[6] = read-out: CD38, CD38 (gene 952); assay: BSK_SAg_CD38: BioMAP Diversity Plus: SAg Assay for CD38 Biomarker Activity (AID 2283087); details: primary human HUVEC with PBMC; actives raise or lower the signal
In short: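 Measures CD38 on a human endothelial/PBMC co-culture driven by SEB and TSST-1, 24 h after compound exposure, using ELISA with fluorescence detection; DMSO defines baseline for bidirectional curve fitting.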

[7] = read-out: CD69, CD69 (gene 969); assay: BSK_SAg_CD69: BioMAP Diversity Plus: SAg Assay for CD69 Biomarker Activity (AID 2283089); details: primary human HUVEC with PBMC; actives raise or lower the signal;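 as to AC50: cell surface CD69 protein quantified by ELISA with fluorescence detection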
In short: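 HUVEC co-cultured with PBMC were dosed with chemical, and CD69 was measured by ELISA with fluorescence read-out 24 h later. Bidirectional curve fitting used DMSO as negative control and activity baseline.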

[8] = read-out: Monocyte Chemoattractant Protein-1 (MCP1), CCL2 (gene 6347); assay: BSK_SAg_MCP1: BioMAP Diversity Plus: SAg Assay for Monocyte Chemoattractant Protein-1 (MCP1) Biomarker Activity (AID 2283090); details: primary human HUVEC with PBMC; actives raise or lower the signal
In short: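 Values derive from bidirectional fitting of ELISA-measured MCP1 against DMSO controls. Readings were taken 24 h after dosing human vascular endothelial cells co-cultured with peripheral blood mononuclear cells under superantigen stimulation.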

[9] = read-out: E-selectin (Homo sapiens) (UniProt P16581); assay: BSK_SAg_Eselectin: BioMAP Diversity Plus: SAg Assay for Eselectin Biomarker Activity (AID 2283091); details: primary human HUVEC with PBMC; actives raise or lower the signal
In short: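 E-selectin ELISA readout at 24 h post-dosing in human umbilical vein endothelial cell/PBMC co-culture; gain or loss of signal fitted relative to DMSO baseline.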

[10] = read-out: Monokine induced gamma interferon (MIG), CXCL9 (gene 4283); assay: BSK_SAg_MIG: BioMAP Diversity Plus: SAg Assay for Monokine induced gamma interferon (MIG) Biomarker Activity (AID 2283092); details: primary human HUVEC with PBMC; actives raise or lower the signal
In short: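 HUVEC plus human PBMC co-culture, chemicals dosed and MIG (CXCL9) quantified by ELISA at 24 h. Bidirectional curve fitting against DMSO as negative control and baseline, so both gain and loss of signal count as activity.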

[11] = BSK_SAg_PBMCCytotoxicity: PBMC Cytotoxicity Assessment in the BioMAP Diversity Plus: SAg Assay (AID 2283093); details: primary human HUVEC with PBMC;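 also: PBMC viability measured as Alamar Blue reduction fluorescence at 546/580 nm; fitted both ways against DMSO so a hit may be loss or gain of signal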;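 as to AC50: PBMC superantigen activated with SEB plus TSST-1 one hour after compound addition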
In short: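 Alamar Blue reduction (6 h, 546/580 nm) reports PBMC cytotoxicity after 90 h superantigen activation (SEB, TSST-1; 20 ng/mL final each) with 1 h compound pre-treatment. Gain or loss of signal fitted versus DMSO.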

[12] = read-out: Interleukin-8 (IL8), CXCL8 (gene 3576); assay: BSK_SAg_IL8: BioMAP Diversity Plus: SAg Assay for Interleukin-8 (IL8) Biomarker Activity (AID 2283094); details: primary human HUVEC with PBMC; actives raise or lower the signal
In short: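 Primary human endothelial cells with PBMC, exposed 24 h; IL-8 determined by ELISA, analysed bidirectionally relative to DMSO.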

[13] = BSK_SAg_Proliferation: Cell Proliferation Assessment in the BioMAP Diversity Plus: SAg Assay (AID 2283095); details: primary human HUVEC with PBMC;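 also: relative cell number as total protein by SRB absorbance in sub-confluent culture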
In short: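 A human primary co-culture of umbilical vein endothelium and blood mononuclear cells receives compound; relative cell number is quantified at 96 h by SRB staining and 560 nm absorbance, with DMSO-referenced bidirectional curve fitting.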

[14] = BSK_SAg_SRB: Viability Assessment in the BioMAP Diversity Plus: SAg Assay (AID 2283096); details: primary human HUVEC with PBMC;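 also: cells read one day after compound addition; hits may be either gain or loss of signal compared with DMSO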
In short: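 This overt-cytotoxicity endpoint quantifies protein in human endothelial/PBMC co-cultures at 24 h using SRB absorbance (560 nm) after trichloroacetic acid fixation. Values reflect signal change from the DMSO negative control, fitted bidirectionally.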

[15] = BSK_LPS_PGE2: BioMAP Diversity Plus: LPS Assay for Prostaglandin E2 (PGE2) Biomarker Activity (AID 2283082); details: primary human HUVEC with PBMC; actives raise or lower the signal
In short: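 Primary human endothelial cells and blood mononuclear cells, co-cultured with LPS, receive test chemical; PGE2 ELISA follows at 24 h, with SRB-stained parallel cultures flagging cytotoxicity.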

[16] = read-out: Macrophage colony-stimulating factor (MCSF), CSF1 (gene 1435); assay: BSK_LPS_MCSF: BioMAP Diversity Plus: LPS Assay for Macrophage colony-stimulating factor (MCSF) Biomarker Activity (AID 2283083); details: primary human HUVEC with PBMC; actives raise or lower the signal
In short: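 HUVEC + PBMC co-culture (human primary), 24 h post-dose; M-CSF by ELISA; gain/loss of signal fitted bidirectionally vs DMSO baseline.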

[17] = read-out: CD40, CD40 (gene 958); assay: BSK_SAg_CD40: BioMAP Diversity Plus: SAg Assay for CD40 Biomarker Activity (AID 2283088); details: primary human HUVEC with PBMC; actives raise or lower the signal
In short: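 HUVEC/PBMC co-culture, 24 h post-dose; CD40 by ELISA, fluorescence intensity; bidirectional fit vs DMSO negative control.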

Measured: AC50

Chain of E-selectin (Homo sapiens) (P16581 whole entry, looked up): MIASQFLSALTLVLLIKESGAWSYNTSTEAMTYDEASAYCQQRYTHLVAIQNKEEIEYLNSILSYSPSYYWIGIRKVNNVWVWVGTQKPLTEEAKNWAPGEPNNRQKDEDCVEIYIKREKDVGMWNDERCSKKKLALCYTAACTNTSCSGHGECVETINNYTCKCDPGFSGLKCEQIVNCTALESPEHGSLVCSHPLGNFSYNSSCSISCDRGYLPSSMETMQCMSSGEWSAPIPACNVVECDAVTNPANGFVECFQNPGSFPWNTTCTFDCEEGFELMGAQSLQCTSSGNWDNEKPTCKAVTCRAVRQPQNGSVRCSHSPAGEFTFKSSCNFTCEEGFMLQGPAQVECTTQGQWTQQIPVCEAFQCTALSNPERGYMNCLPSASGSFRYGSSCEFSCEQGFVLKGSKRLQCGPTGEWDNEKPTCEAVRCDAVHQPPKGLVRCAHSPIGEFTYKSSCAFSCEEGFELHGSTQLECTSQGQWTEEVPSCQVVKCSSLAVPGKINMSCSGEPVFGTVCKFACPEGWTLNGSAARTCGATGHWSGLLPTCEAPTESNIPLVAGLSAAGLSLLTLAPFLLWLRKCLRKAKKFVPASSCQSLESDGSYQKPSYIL
Chain of Tumor necrosis factor (Homo sapiens) (P01375 whole entry, looked up): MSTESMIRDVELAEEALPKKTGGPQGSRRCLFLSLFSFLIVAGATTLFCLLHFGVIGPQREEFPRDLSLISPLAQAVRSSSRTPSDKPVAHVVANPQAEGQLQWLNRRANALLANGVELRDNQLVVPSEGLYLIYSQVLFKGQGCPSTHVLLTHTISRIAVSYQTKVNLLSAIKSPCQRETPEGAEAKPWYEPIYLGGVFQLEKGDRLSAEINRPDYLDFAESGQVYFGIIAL

CCOP(=S)(Oc1cnc(C(C)(C)C)nc1)OC(C)C (stereo not given)
active: [1] 36.7 µM | [2] 32.2 µM | [3] 33.1 µM | [4] 36.5 µM | [5] 32.5 µM | [6] 36.2 µM | [7] 30 µM | [8] 30.7 µM | [9] 31.4 µM | [10] 33.3 µM | [11] 36.7 µM | [12] 30.3 µM | [13] 36.6 µM | [14] 34.3 µM

CN(C)C(=O)Nc1cccc(C(F)(F)F)c1
not listed: [17]
inactive: all other assays above

COP(=O)(OC)OC(Br)C(Cl)(Cl)Br (stereo not given)
active: [1] 32.3 µM | [2] 36.5 µM | [16] 28.5 µM | [3] 15.2 µM | [4] 28.9 µM | [5] 26.4 µM | [6] 31.5 µM | [17] 30.2 µM | [7] 30.1 µM | [9] 22.7 µM | [10] 36.8 µM | [11] 14.7 µM | [12] 22.9 µM | [13] 7.28 µM | [14] 30.4 µM

CC(COc1ccc(Oc2ccccc2)cc1)Oc1ccccn1 (stereo not given)
active: [5] 0.843 µM | [11] 12 µM | [13] 26.7 µM | [14] 7.1 µM
not listed: [15] | [17]
inactive: all other assays above

CCC(=NOC/C=C/Cl)C1=C(O)CC(C2CCOCC2)CC1=O (stereo not given)
not listed: [1] | [16]
inactive: all other assays above
